High-throughput results deposited in PubChem BioAssay by Sanford-Burnham Center for Chemical Genomics.
An excerpt weighted towards active compounds, which were near 3.2% of everything screened.
FAS-TE inh – blocks the thioesterase domain of human fatty acid synthase | P49327 | recombinant FAS-TE, OMFH fluorogenic substrate, fluorescence endpoint | inhibition, % at 15 µM | 360,000 compounds, 0.67% hits | AID 602261;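 active means compounds whose normalised, plate-corrected inhibition of enzyme fluorescence in the single-dose primary screen is 50% or more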;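 further: 0% = DMSO with enzyme and 100% = substrate without enzyme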
aDG glyco act – increases alpha dystroglycan glycosylation; Pro5-aDG cells, alpha-DG glycosylation AlphaScreen (IIH6); 0% Pro5, 100% B10-LARGE cell signal; activation, % at 10 µM; 360,000 compounds, 0.22% hits; AID 624168;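 active means activation of at least 8% versus controls, or a plate z-score of at least 8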;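 further: Pro5 are CHO cells carrying HIG-tagged alpha-DG that lacks glycosylation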
CRFR2-BP ag – agonists of human CRF-binding protein/CRF-R2 receptor complex. HEK293 CRF-R2/CRF-BP, calcium dye fluorescence (FLIPR); percent of saturating CRF peptide response. activation, % at 13.2 µM. 350,000 compounds, 0.46% hits. AID 588473;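 active means activation of at least 50%, plus an integration ratio under a set limit after plate pattern correction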;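 further: plate controls were neutral control wells without compound for no effect and CRF at EC100 for full effect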
PfG6PD inh – PfG6PD (Plasmodium falciparum) enzyme inhibition. inhibition, % at 20 µM. PfGluPho enzyme, NADPH resazurin-diaphorase fluorescence. 350,000 compounds, 0.78% hits. AID 504690;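 active means inhibition reaching at least a set limit at 20 µM in the primary screen, cut at about 59% in these data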;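 further: 0% = DMSO wells with substrate and 100% = DMSO wells lacking glucose-6-phosphate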
H9c2 protect – modulators protecting cardiomyocytes from myocardial damage | 360,000 compounds, 0.63% hits | H9c2 cardiomyocytes, H2O2 injury protection, ATPLite, 2 h | protection from H2O2 cell death, % at 20 µM;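 active means compounds giving at least 50% protection of heart cells from peroxide-induced death in the single-dose screen, raw or plate-pattern-corrected value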;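 further: 0% = DMSO wells with peroxide and 100% = DMSO wells without peroxide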
CRFBP-R2 block – blocks CRF-induced signaling of the CRF-BP/CRF-R2 complex | HEK293 CRF-R2/CRF-BP, CRF-induced calcium fluorescence | inhibition, % at 11.8 µM | 350,000 compounds, 0.59% hits | AID 588475;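 active means inhibition of the ligand-induced calcium signal above about 50% at the single tested concentration, limit read from the data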
Active calls of the source: *; . = not tested or not shown.

SMILES	FAS-TE inh	aDG glyco act	CRFR2-BP ag	PfG6PD inh	H9c2 protect	CRFBP-R2 block
CC1(c2ccc(OC(F)F)cc2)NC(=O)N(/N=C/c2c(O)ccc3ccccc23)C1=O (stereo unspecified)	29	0	87*	5	21	-122
Cc1ccc(C(=O)NCCSC(C)(C)C)cc1	-4	1	-2	-13	-3	-20
O=C(CSc1nc(-c2ccccc2)c(-c2ccccc2)[nH]1)N1CCN(S(=O)(=O)c2ccccc2)CC1	23	0	4	40	5	6
O=C(CN1C(=O)CCC1=O)Nc1nc(-c2ccccn2)cs1	-6	2	3	8	52*	-1
O=C(NCc1ccncc1)c1cc(F)c(F)cc1Cl	-4	0	0	-20	-2	60*
CN(C)CC1CC/C(=C\c2ccc(O)cc2)C1=O (stereo unspecified)	-6	0	1	61*	-22	8
COc1ccc(C(=O)C2CCCN(S(=O)(=O)c3ccc(C(C)=O)cc3)C2)c(C)c1 (stereo unspecified)	28	1	5	13	-8	1
CCOC(=O)C(=O)Nc1ccccc1C(=O)Nc1ccc(OC)cc1	-5	0	1	3	3	-7
N#Cc1cn(CCOc2ccccc2F)c2ccccc12	29	0	6	50	-8	-3
Cc1cc(C)c(C(=O)c2ccccc2C(=O)O)c(C)c1	-6	2	.	.	2	.
CCc1ccc(O)c(CNCCNCc2cc(CC)ccc2O)c1	-16	4	0	-26	19	-4
CCOC(=O)c1sc(NC(=O)CSc2nncn2C)nc1C	0	0	-1	-3	-1	-18
OCCSc1nc(-c2cccnc2)nc2ccccc12	-4	0	0	7	47	-7
COC(=O)NN1C(=O)C(c2ccccc2)=C(c2ccc(Cl)cc2)C1=O	8	0	-4	-15	-2	51*
COC(=O)Cc1ccc(NC(=S)NCCO)cc1	-3	0	-1	3	7	2
O=C(Cn1ccc(NC(=O)OCc2ccccc2)nc1=O)NCc1ccc2c(c1)OCO2	-8	0	0	-6	0	1
CC(OC(=O)CN1C(=O)NC2(CCCC2)C1=O)C(=O)c1ccccc1 (stereo unspecified)	-8	0	0	-20	-3	0
COc1ccccc1NS(=O)(=O)c1cc(NC(=O)CCc2nc3ccccc3c(=O)[nH]2)ccc1C	0	0	0	7	94*	1
CC(C)(C)OC(=O)NCCCC[C@H](NC(=O)c1nc[nH]c1C(=O)NCc1ccccc1)C(=O)OC(C)(C)C	55*	0	-1	30	9	14
C=CCOc1ccc(/C=C2\SC(=S)N(NS(=O)(=O)c3ccccc3)C2=O)cc1	32	0	1	-4	-2	53*
CC1C/C(=C/c2cccn2C)C(=O)/C(=C/c2cccn2C)C1 (stereo unspecified)	-39	0	128*	13	2	-184
Nc1ccc(C(=O)Nc2ccccc2C(=O)O)cc1	-6	0	-2	1	-4	18
CCOc1ccccc1NC(=O)C1CCC(=O)N1S(=O)(=O)c1ccc(C)cc1 (stereo unspecified)	-3	0	-1	-9	7	82*
CC(C)C(NS(=O)(=O)c1ccccc1)C(=O)OCc1cc([N+](=O)[O-])cc2c1OCOC2 (stereo unspecified)	21	0	2	9	5	-1
CCc1cccc(CC)c1N1C(=O)C2=C(SCCCS2)C1=O	-27	1	137*	5	-1	-127
O=C(NCC(=O)N(Cc1cccs1)C(C(=O)NC1CCCC1)c1ccco1)c1cccs1 (stereo unspecified)	-1	0	-1	-9	59*	-12
C/C(=N\NC(=O)Cc1csc(N2CCOCC2)n1)c1ccccc1	-8	0	0	6	-7	9
Cc1ccc2oc(=O)c(/C=C(\O)c3sc(C)nc3C)nc2c1	-12	1	123*	-11	11	-106
